Our source for the outcome and viability change, negative = cytotoxic values is PubChem BioAssay (Tox21).

Inconclusive results are not listed. Unmarked numbers belong to inactive results. Active and inactive are the calls of the source. The call rests on the fitted dose curve; in most records, active means well fitted cell-killing curve with a large enough effect in the repeat runs; inconclusive means weak or mixed curves; inactive means no such curve, though single readings can be large or run the other way.
On the % scale 0 is the no-effect control and ±100 the full control effect.

This assay is described as follows: qHTS assay to identify small molecule antagonists of the peroxisome proliferator-activated receptor delta (PPARd) signaling pathway - cell viability counter screen (AID 743213). Further: nearly all actives have a fitted effect of over 50% in size. The following applies: PPARd-bla HEK293H viability, CellTiter-Glo luminescence, 17 h; series mostly up to 62 µM. The text has this:
U.S. Tox21 Program National Center for Advancing Translational Sciences [NCATS] NIH Chemical Genomics Center [NCGC] U.S. Environmental Protection Agency [EPA] National Institutes of Environmental Health Sciences [NIEHS] National Toxicology Program [NTP] U.S. Food and Drug Administration [FDA] Tox21 Assay Overview: The peroxisome proliferator-activated receptors (PPARs) are lipid-activated transcription factors of the nuclear receptor superfamily with three distinct subtypes namely PPAR alpha, PPAR delta (PPARd) and PPAR gamma. All these subtypes heterodimerizes with Retinoid X receptor (RXR) and have different physiological functions. […] To identify the compounds that inhibit PPAR-delta signaling, GeneBLAzer PPAR delta UAS-bla HEK293H cell line (Invitrogen, Carlsbad, CA, USA) containing a beta-lactamase reporter gene under the control of an Upstream Activator Sequence (UAS) was used to screen the Tox21 compound library. The cytotoxicity of the Tox21 compound library against the PPARd-bla cell line was tested in parallel by measuring the cell viability using CellTiter-Glo assay (Promega, Madison, WI) in the same wells.
Tox21 Assay Protocol Summary: PPARd-bla cells were dispensed at 3000 cells/5uL/well in 1536-well black wall/clear bottom plates using a Multidrop Combi (Thermo Fisher Scientific, Waltham, MA) dispenser. After the assay plates were incubated at 37 C and 5% CO2 for 5 h, 23 nL of compounds dissolved in DMSO, positive controls or DMSO only was transferred to the assay plate by a Pintool station (Kalypsys, San Diego, CA), followed by addition of 1ul L165041 (300 nM, final concentration in the wells). The assay plates were incubated at 37 C for 17 h, and then 1 uL of LiveBLAzerTM B/G FRET substrate was added using a Bioraptr Flying Reagent Dispenser (FRD) workstation (Beckman Coulter, Indianapolis, IN, USA). The assay plates were incubated at room temperature for 2 h and fluorescence intensity was measured by an Envision plate reader (PerkinElmer, Shelton, CT). For cell viability readout that measures cytotoxicity, 3 ul/well of CellTiter-Glo reagent was added into the assay plates using a Bioraptr FRD. After 30 min incubation at room temperature, the luminescence intensity in the plates was measured using a ViewLux plate reader (PerkinElmer).
For orientation: qHTS replaces the single test concentration by a dilution series.
In the case of `CN1CCOC(c2ccccc2)c2ccccc2C1` (stereo not given), the result was inactive.

With `CCCCCCCCCOC(=O)c1ccccc1C(=O)OCCCCCCCCC`, the outcome was inactive.

Turning to `CN1C[C@@H]2C[C@H]1CN2c1cc2c(cc1F)c(=O)c(C(=O)O)cn2C1CC1`, the compound was classed as inactive.

Turning to `CC(=O)CCC1=C(C)CCCC1(C)C`, the compound was called inactive.

Take `Cc1ccnc(N)c1`: the result was inactive.

`CCNC(=O)NCc1cccc(Cl)c1`: the call was inactive.

In the case of `CC(C)(C)NC[C@H](O)COc1cccc2c1CCCC2=O`, the result was inactive.

For `N#Cc1ccccc1O`, the compound was classed as inactive.

For the compound `CC1(C)[C@H]2CC[C@](C)(C2)[C@H]1O`, the outcome was inactive.

On to `CC(S)C(C)S` (stereo not given), for which the outcome was inactive.

As for `Cc1c(C(=O)c2c[nH]n(C)c2=O)ccc(S(C)(=O)=O)c1C1=NOCC1`, the outcome was inactive.

In the case of `CC(C)C1OCCN1CCOC(=O)NCCCCCCNC(=O)OCCN1CCOC1C(C)C` (stereo not given), the compound was called inactive.

Turning to `Cc1c(NC(=O)c2cccnc2)c(=O)n(-c2ccccc2)n1C`, the result was inactive.

Turning to `C[C@]12CCC(=O)C=C1CC[C@H]1[C@@H]3CC[C@](O)(C(=O)CO)[C@@]3(C)C[C@H](O)[C@@]12F`, the compound was called inactive.

In the case of `CC(C)c1ccc(C=O)cc1`, the compound was called inactive.

For `CCCCOC(=O)[C@H](C)O`, the compound was classed as inactive.

With `CC(C)Nc1ccccc1`, the compound was called inactive.

Regarding `CCCCOCC(C)O` (stereo not given), the call was inactive.

Regarding `CN(C)CCCO[C@@H]1[C@H]2OC(C)(C)O[C@H]2O[C@@H]1C(O)CO` (stereo not given in full), the outcome was inactive.

For `[O-][n+]1cccc(/C(Cl)=N/OC[C@@H](O)CN2CCCCC2)c1`, the result was inactive.

For the compound `CC(O)COC(C)(C)C` (stereo not given), the call was inactive.

Consider `CC(=O)CCc1ccc(OC(C)=O)cc1`, for which the outcome was inactive.

For `CCCc1ccc(O)cc1`, the compound was classed as inactive.

As for `Cn1c(=O)c2c(ncn2CCO)n(C)c1=O`, the outcome was inactive.

On to `O=C(O)CONC(=O)c1ccccc1`, for which the call was inactive.

`CCn1cc(C(=O)O)c(=O)c2cnc(N3CCCC3)nc21`: the viability change, negative = cytotoxic is -17.7% [at 13.7 µM].

`CCC(C(=O)OCCN1CCOC(c2ccccc2)C1C)c1ccccc1` (stereo not given): the compound was classed as inactive.

Take `CCC[C@@H]1C[C@@H](C(=O)N[C@@H]([C@H]2O[C@H](SC)[C@H](O)[C@@H](O)[C@H]2O)[C@@H](C)O)N(C)C1`: the compound was called inactive.

For `Cn1nnc2c(C(N)=O)ncn2c1=O`, the result was inactive.

Turning to `CCCCCc1cccc(=O)o1`, the outcome was inactive.

Regarding `NCC1(Cc2noc(=O)[nH]2)CCCCC1`, the compound was classed as inactive.

For `CC(C)CO`, the call was inactive.

In the case of `CCO[Si](CC)(OCC)OCC`, the call was inactive.

As to `CCCCCCCCCCOC(C)=O`, the outcome was inactive.

With `Cc1ccccc1C(N)=O`, the outcome was inactive.

Turning to `CCCCCCCCCCCCCCCCCC#N`, the call was inactive.

Consider `O=Cc1cc2ccccc2o1`, for which the compound was called inactive.

As to `C=C(C)[C@@H]1CC=C(C)C(=O)C1`, the outcome was inactive.

As to `CN(C)CCN(C)CCO`, the compound was classed as inactive.

In the case of `c1ccc(-c2nn[nH]n2)cc1`, the compound was classed as inactive.
